Laboratory results from PubChem BioAssay (NCI).
About 83,000 compounds went through this panel and 20% of them were active in at least one assay; those are over-represented in the sample as a whole.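 The test compound was applied at a single concentration to cells in 96-well plates for 48 hours, and percent growth was recorded.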 The source made the active and inactive calls. The calls were made as follows: active = growth percent below 10; inactive = the rest.

Legend:
Assay in all cases: NCI-60 one-dose screen, 48 h (100 = growth as untreated, 0 = no growth, -100 = all killed)
Conditions in all cases: 10 µM unless noted
NCI-H23 lung = test system: NCI-H23 lung
NCI-H226 lung = test system: NCI-H226 lung
NCI-H322M lung = test system: NCI-H322M lung
HOP-62 NSCLC = test system: HOP-62 NSCLC
NCI-H460 lung = test system: NCI-H460 lung
HOP-92 NSCLC = test system: HOP-92 NSCLC
NCI-H522 lung = test system: NCI-H522 lung
A549/ATCC NSCLC = test system: A549/ATCC NSCLC
786-0 renal = test system: 786-0 renal
COLO 205 colon = test system: COLO 205 colon
DU-145 prostate = test system: DU-145 prostate
K-562 leukemia = test system: K-562 leukemia
MALME-3M melanoma = test system: MALME-3M melanoma
MDA-MB-231 breast = test system: MDA-MB-231 breast
RXF 393 renal = test system: RXF 393 renal
SF-268 CNS = test system: SF-268 CNS
SF-295 CNS = test system: SF-295 CNS
SF-539 CNS = test system: SF-539 CNS
UACC-257 melanoma = test system: UACC-257 melanoma
M14 melanoma = test system: M14 melanoma

Measured: growth

O=C1Nc2ccc(Cl)cc2/C1=N/c1nc(-c2ccc(Cl)cc2)cs1
active: NCI-H23 lung 7.9% | HOP-62 NSCLC -5.13% | NCI-H460 lung -10.2% | HOP-92 NSCLC -13.1% | NCI-H522 lung -12.8% | A549/ATCC NSCLC 7.91% | 786-0 renal -16.2% | COLO 205 colon -51.6% | K-562 leukemia 5.94% | MDA-MB-231 breast -22.8% | RXF 393 renal -19.7% | SF-539 CNS -6.26% | UACC-257 melanoma -2.07% | M14 melanoma 1.32%
inactive: NCI-H226 lung 36.9% | NCI-H322M lung 48.9% | DU-145 prostate 26.2% | MALME-3M melanoma 22.2% | SF-268 CNS 21.6% | SF-295 CNS 14.3%

O=C(O)c1cn(C2CC2)c2cc(N3CCN(Cc4nnc(Nc5ccccc5)o4)CC3)c(F)cc2c1=O
inactive: NCI-H23 lung 105% | NCI-H226 lung 108% | NCI-H322M lung 93.5% | HOP-62 NSCLC 99.8% | NCI-H460 lung 104% | HOP-92 NSCLC 104% | NCI-H522 lung 92.7% | A549/ATCC NSCLC 98.3% | 786-0 renal 94.9% | COLO 205 colon 104% | DU-145 prostate 103% | K-562 leukemia 84.4% | MALME-3M melanoma 89.1% | MDA-MB-231 breast 109% | RXF 393 renal 118% | SF-268 CNS 90.2% | SF-295 CNS 102% | SF-539 CNS 99.4% | UACC-257 melanoma 106% | M14 melanoma 95.7%

Nc1ccc(C2=NN(C(=O)c3cc(-c4ccc(Cl)cc4)nc4ccccc34)C(c3ccccc3)C2)cc1 (stereo not given)
inactive: NCI-H23 lung 43.6% | NCI-H226 lung 53% | NCI-H322M lung 45.7% | HOP-62 NSCLC 35.4% | NCI-H460 lung 18.8% | HOP-92 NSCLC 50.9% | NCI-H522 lung 24% | A549/ATCC NSCLC 40.7% | 786-0 renal 21.7% | COLO 205 colon 30% | DU-145 prostate 33.2% | K-562 leukemia 15.6% | MALME-3M melanoma 52.5% | MDA-MB-231 breast 61.2% | SF-268 CNS 57.3% | SF-295 CNS 13.1% | SF-539 CNS 14.9% | UACC-257 melanoma 55.3% | M14 melanoma 16.9%
active: RXF 393 renal -3.58%

COc1ccc([C@H]2[C@@H](F)C(=O)N2c2cc(OC)c(OC)c(OC)c2)cc1F
active: NCI-H460 lung 7.06% | NCI-H522 lung -8.46% | COLO 205 colon -68% | DU-145 prostate 9.46% | K-562 leukemia 9.45% | SF-539 CNS 4.17% | M14 melanoma 1.91%
inactive: NCI-H23 lung 21.3% | NCI-H226 lung 59% | NCI-H322M lung 46.4% | HOP-62 NSCLC 31.8% | HOP-92 NSCLC 32.3% | A549/ATCC NSCLC 15.3% | 786-0 renal 22.9% | MALME-3M melanoma 74% | MDA-MB-231 breast 19.6% | RXF 393 renal 28.8% | SF-268 CNS 33.1% | SF-295 CNS 18.6% | UACC-257 melanoma 38.7%

CCCCCCC/C=C/[C@H]1O[C@]23C(=O)C[C@@]4(C[C@@H](OC5OC(CO)C(O)C(O)C5O)C[C@@H]4[C@H]2C=C1C)OC3=O (stereo not given in full)
active: NCI-H522 lung -44.7% | 786-0 renal 5.03% | K-562 leukemia 9.99% | MALME-3M melanoma 7.25% | MDA-MB-231 breast 5.73% | RXF 393 renal -43.7% | SF-539 CNS -14.3% | M14 melanoma -12.2%
inactive: NCI-H23 lung 40.8% | NCI-H226 lung 65.2% | NCI-H322M lung 56.2% | HOP-62 NSCLC 17.3% | NCI-H460 lung 49% | HOP-92 NSCLC 59% | A549/ATCC NSCLC 62.2% | COLO 205 colon 35.9% | DU-145 prostate 39.8% | SF-268 CNS 48.3% | SF-295 CNS 58.5% | UACC-257 melanoma 29%

Cn1nc(C(F)(F)F)c(-c2cc(C(F)(F)F)cc(C(F)(F)F)c2)c1-c1ccc(OCc2ccc(Cl)cc2)cc1O
active: NCI-H23 lung 0.56% | NCI-H322M lung 5.67% | HOP-62 NSCLC -9.87% | NCI-H460 lung -10.4% | HOP-92 NSCLC -20.1% | NCI-H522 lung -9.19% | 786-0 renal 2.41% | COLO 205 colon -90.7% | K-562 leukemia 1.63% | MALME-3M melanoma -15.9% | MDA-MB-231 breast -31.5% | RXF 393 renal -14.5% | SF-295 CNS -22.6% | SF-539 CNS 2.13% | UACC-257 melanoma -7.16% | M14 melanoma 6.3%
inactive: NCI-H226 lung 13.9% | A549/ATCC NSCLC 10.5% | DU-145 prostate 20.6% | SF-268 CNS 16.6%

C=C(C)[C@@H]1CCC=C2CC[C@]3(C)[C@H](CC[C@@H]4[C@@]5(C)CCCNC(C)(C)[C@@H]5CC[C@]43C)[C@H]21
active: NCI-H460 lung -24.6% | 786-0 renal -5.34% | COLO 205 colon -43.6% | K-562 leukemia -0.754% | MDA-MB-231 breast -6.11%
inactive: NCI-H23 lung 66.5% | NCI-H226 lung 104% | NCI-H322M lung 33.7% | HOP-62 NSCLC 77.8% | HOP-92 NSCLC 79.2% | NCI-H522 lung 66.7% | A549/ATCC NSCLC 13% | DU-145 prostate 18.6% | MALME-3M melanoma 38% | RXF 393 renal 47.6% | SF-268 CNS 93.1% | SF-295 CNS 72.5% | SF-539 CNS 84.8% | UACC-257 melanoma 83% | M14 melanoma 34.6%

CCOCc1nc2ccccc2c(=O)[nH]1
inactive: NCI-H23 lung 94.7% | NCI-H226 lung 91.7% | NCI-H322M lung 100% | HOP-62 NSCLC 102% | NCI-H460 lung 101% | HOP-92 NSCLC 102% | NCI-H522 lung 91.3% | A549/ATCC NSCLC 100% | 786-0 renal 103% | COLO 205 colon 108% | DU-145 prostate 107% | K-562 leukemia 119% | MALME-3M melanoma 89.6% | MDA-MB-231 breast 103% | RXF 393 renal 117% | SF-268 CNS 101% | SF-295 CNS 99.6% | SF-539 CNS 102% | UACC-257 melanoma 108% | M14 melanoma 96.2%
